System: Plasmodium falciparum NF54
Test: growth inhibition relative to untreated control; higher = more inhibition
Details: 72 h
Method in brief: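 P. falciparum NF54 ring stages (1% hematocrit, 1% parasitemia, 100 μL/well in 96-well half-area dark plates) were exposed for 72 h at 37 °C to single 5 μM or 1 μM doses of Pathogen Box compounds. The medium was minimal RPMI or minimal RPMI plus chorismate end-products (2.2 μM folate, 7.3 μM pABA, 7.3 μM pHBA, 111 μM tyrosine, 90 μM phenylalanine, tryptophan). Growth inhibition was read by SYBR Green, normalised to untreated controls, with uninfected erythrocytes as background.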

[1] = 1 µM, MM + chorismate end-products (CM screening medium)
[2] = 5 µM, MM + chorismate end-products (CM screening medium)

Structure (SMILES)	growth inhibition [1] [%]	growth inhibition (1 µM, minimal medium (MM)) [%]	growth inhibition [2] [%]	growth inhibition (5 µM, minimal medium (MM)) [%]
Cn1c(=O)c2c(S(C)(=O)=O)snc2n(C)c1=O	23.6	5.49	37.3	23.5
CCCc1ccc(S(=O)(=O)Nc2ccc(CN3CCN(CC4CC4)CC3)cc2)cc1	7.84	4.1	66.4	86.7
N#Cc1nc(-c2ccccc2F)oc1NCCc1ccccc1	< 0	< 0	< 0	15.2
CN1CCC(c2cc(-c3ccncc3)c(-c3ccc(F)cc3)[nH]2)CC1	72.9	72.7	92.6	92.2
NCC(=O)N1CCn2c(nc(-c3ccccc3)c2Nc2ccc3c(c2)OCO3)C1	99.3	> 100	> 100	93.2
CC1=NN(c2nc3ccccc3s2)C(=O)C1Cc1cccc2ccccc12 (configuration not stated)	< 0	0.985	< 0	< 0
C[C@@H]1[C@H](O)[C@@H](C)/C=C/C=C/C=C/C=C/C=C/C=C/C=C/[C@H](O[C@@H]2O[C@H](C)[C@@H](O)[C@H](N)[C@@H]2O)C[C@@H]2O[C@](O)(C[C@@H](O)C[C@@H](O)[C@H](O)CC[C@@H](O)C[C@@H](O)CC(=O)O[C@H]1C)C[C@H](O)[C@H]2C(=O)O	86.2	89.8	> 100	97.9
COc1cc(C2=NCCN2)ccc1-c1cn(-c2cccc(C3=NCCN3)c2)nn1	68.5	86.7	> 100	88.7
Cc1nc(-c2ccccn2)nc(N(C)CCc2ccccc2)c1Cl	31.5	23.4	82.9	83.8
COc1cccc2c(C)nc(N=C(N)N)nc12	70.2	71.3	92.4	89.2
COc1ccccc1CNC(=O)c1cc(C2CC2)nc2c1cnn2C(C)C	82.9	79.8	87.1	91.4
CC(=O)N1CCc2cc3nc(C)cc(C)c3cc21	13.3	< 0	38.1	< 0
CC(C)(C)c1cnc(NC(=O)c2ccccc2O)s1	38.5	7.86	51.6	3.99
CNc1cc(C)nc(C2CN(C(=O)c3n[nH]c4ccccc34)CCO2)c1 (configuration not stated)	16.4	10.7	41.7	21.7
CC(C)(C)CN1C(=O)C(c2ccccc2)(c2ccccc2)N=C1N	45.9	45.7	57.1	34.9
COc1ccc(Oc2ccc([C@@H](C)N(C)c3ncc4c(N)nc(N)nc4n3)cc2)cc1	13.7	< 0	> 100	89.1
CCOc1ccc(OCC(=O)Nc2cc(C)cc(C)c2)cc1	24.6	< 0	32.1	< 0

Structure (SMILES)	growth inhibition [1] [%]	growth inhibition (1 µM, minimal medium (MM)) [%]	growth inhibition [2] [%]	growth inhibition (5 µM, minimal medium (MM)) [%]
Cc1ccc2[nH]c(C3CCCNC3)c(-c3ccncc3)c2c1 (configuration not stated)	97.7	97.5	> 100	97.4
Cc1ccccc1CN1CCC(O)(c2ccc(Cl)c(C(F)(F)F)c2)CC1	51.6	30	82.6	76.2
O=C(Nc1ccc(N2CCNCC2)cc1)c1ccn2ncc(-c3cccc(Cl)c3)c2n1	> 100	> 100	> 100	99.8
CC(=O)NC[C@H]1CN(c2ccc(N3CCSCC3)c(F)c2)C(=O)O1	21.8	32.5	< 0	< 0
CCC(NC(=O)c1ccccc1NC(=O)c1ccc(C)cc1)C(=O)OC (configuration not stated)	97.3	96.2	97.1	91.3
CCc1cc(=O)n(C)c(SC(C)C(=O)Nc2ccc(F)cc2)n1 (configuration not stated)	< 0	2.62	96.9	94.5
COc1cccc(-c2cc3c(Nc4cccnc4)nccc3[nH]2)c1	91	18.4	94.2	94.8
N=C(N)c1ccc(-c2cc(-c3ccccc3)on2)cc1	2.89	5.06	86.7	71.2
Cc1nnc(NC(=O)c2cn(-c3ccccc3)nc2-c2ccccc2C)o1	89.2	87.7	83.6	83.6
Cc1ccc2nc(Cl)c(CNCc3cccs3)cc2c1	49.9	31.9	< 0	< 0
COc1ccc(-c2cnc3ccc(N4CCCC4)nn23)cc1OC	79.9	78	96.8	82.4
COc1cccc(NC(=O)c2c(NC(=O)c3cccnc3)sc3c2CCC3)c1	47.5	9.66	53.5	8.07
CCC(Sc1nc2ccccc2o1)C(=O)Nc1nccs1 (configuration not stated)	66.4	33	60	3.39
CC(=O)N1CCN(c2ccc(Oc3ccc(Cl)cc3O)cc2)CC1	48.6	13.5	< 0	< 0
CCCNC(=O)N1CCC2(CC1)CC(=O)c1cc(C)ccc1O2	72.5	76.5	86.4	84.9
O=C(Nc1ccc(C(F)(F)F)c(C(F)(F)F)c1)c1cc(Cl)ccc1O	93.1	95	> 100	92.5

Source: the supplement of paper PMC6763611
